# Data reported in ChEMBL document CHEMBL4513146, “CO-ADD screening of Karazin Kharkiv National University (Ukraine) compounds”.
# Results with a measured potency or affinity are listed apart.
# How the values were obtained:
# Staphylococcus aureus = conditions: Concentration 32 ug.mL-1;; ASSAY_TEST Inhibition of Bacterial Growth; detection method Absorption (OD600); MEDIA CAMHB; plate type 384well; NBS; CORNING #3640; time 18 hr
# Escherichia coli = conditions: Concentration 32 ug.mL-1;; ASSAY_TEST Inhibition of Bacterial Growth; detection method Absorption (OD600); MEDIA CAMHB; plate type 384well; NBS; CORNING #3640; time 18 hr
SMILES,Inhibition (Staphylococcus aureus) [%],Inhibition (Escherichia coli) [%]
Cc1cc(NC(=O)CSc2nc3ccccc3n3cnnc23)ccc1Br,13.29,3.15
COc1ccccc1CNC(=O)Cn1nc2c(N3CCCCCC3)nccn2c1=O,17.1,-0.92
O=C(CCc1nnc2c(N3CCCCC3)nc3ccccc3n12)NCc1ccc2c(c1)OCO2,17.67,2.95
O=S(=O)(c1cccn2c(SCc3c(F)cccc3Cl)nnc12)N1CCCC1,5.67,0.4
Cc1ccc(NC(=O)Cn2nc3c4c5c(sc4ncn3c2=O)CCCC5)c(Cl)c1,-4.74,-9.07
CCC(C)NC(=O)Cn1nc2n(CCC(C)C)c(=O)c3sccc3n2c1=O (centres undefined),-2.65,-5.43
CSc1cccc(NC(=O)Cn2nc3ccc(-c4ccc(C)c(C)c4)nn3c2=O)c1,-11.35,-14.99
CC(C)CCn1c(=O)c2ccc(C(=O)NC3CCCCC3)cc2n2c(=S)[nH]nc12,-4.78,-9.84
CCOc1ccc(C(=O)Cn2nc3n(CCC(C)C)c(=O)c4sccc4n3c2=O)cc1,6.67,3.25
Cc1nnc2c(S(=O)(=O)N(Cc3ccc(F)cc3)c3ccc(F)c(F)c3)cccn12,15.7,3.7
COc1cccc(Sc2nc3ccccc3n3c(=O)n(CC(=O)N4CCCc5ccccc54)nc23)c1,-3.45,-7.6
CC(=O)c1ccc(NC(=O)Cn2nc3ccc(-c4ccc(C)cc4)nn3c2=O)cc1,10.69,-3.43
